Reference: PubChem BioAssay (EPA / NIEHS)
Calls of active or inactive are those of the source. Rule for the calls: active = hit-call score of the fitted dose curve at least 0.9, where 1 is the maximum; inactive = score below 0.9.

Experiments:
[1] = APR_HepG2_P-H2AX_72hr: Apredica 72-hour HepG2 Assay for H2AX Phosphorylation (AID 2282916); conditions: imaging, actives raise or lower the signal;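 note: phospho-histone H2A.x immunostain intensity per cell marking DNA damage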
How it was run: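 HepG2; cpd 0.39–200 uM ×10 conc, duplicates; 0.5% DMSO; 72 hr. Fix 3.7% formaldehyde 30 min RT, 0.5% Triton X-100 10 min. Anti-phospho-H2A.x 1:200 + Hoechst 2 ug/mL, 60 min RT; ArrayScan imaging.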

[2] = APR_HepG2_MitoMembPot_72hr: Apredica 72-hour HepG2 Assay for Mitochondrial Membrane Potential (AID 2282917); conditions: imaging, actives raise or lower the signal
How it was run: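 HepG2 cells exposed 72 h to compounds at 0.39–200 uM (0.5% v/v DMSO, duplicates); MitoTracker Red CMXRos 250 nM loaded 30 min before 3.7% formaldehyde fixation, imaged by HCS fluorescence. Bidirectional fit versus DMSO.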

[3] = APR_HepG2_MitoticArrest_72hr: Apredica 72-hour HepG2 Assay for Mitotic Arrest (AID 2282918); conditions: high-content imaging, actives raise or lower the signal
How it was run: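 HepG2 cells were exposed for 72 hr to compound at 0.39–200 uM (10 concentrations, duplicate) in 0.5% v/v DMSO, fixed in 3.7% formaldehyde, immunostained for phospho-histone H3 with Hoechst 33342 and imaged by high-content fluorescence; bidirectional fits versus DMSO.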

[4] = APR_HepG2_MicrotubuleCSK_72hr: Apredica 72-hour HepG2 Assay for Microtubule CSK Stabilty (AID 2282919); conditions: HepG2 microtubule cytoskeleton, high-content imaging, actives raise or lower the signal
How it was run: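 HepG2 human liver cells were dosed for 72 h at ten concentrations from 0.39 to 200 uM in duplicate (0.5% v/v DMSO final). Fixed, permeabilized cells were immunostained for alpha-tubulin (Cy5) with a Hoechst counterstain and imaged at 20x.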

[5] = APR_HepG2_P-H2AX_24hr: Apredica 24-hour HepG2 Assay for H2AX Phosphorylation (AID 2282920); conditions: high-content imaging, actives raise or lower the signal
How it was run: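 HepG2 human liver cells were exposed for 24 hr to compounds at 0.39–200 uM in duplicate, with 0.5% v/v DMSO final. Fixed cells were immunostained for phospho-histone H2A.x plus Hoechst 33342, imaged by HCS fluorescence, and fitted bidirectionally against DMSO.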

[6] = APR_HepG2_StressKinase_72hr: Apredica 72-hour HepG2 Assay for Stress Kinase (AID 2282921); conditions: HepG2 stress kinase (phospho-c-Jun) imaging, actives raise or lower the signal
How it was run: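 Dose 0.39–200 uM (10 pts, duplicate), 0.5% DMSO; 72 h; fix 3.7% formaldehyde 30 min RT; Triton permeabilize; anti-phospho-c-Jun/Cy3 + Hoechst 60 min RT; image 20x; fit gain/loss vs DMSO.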

[7] = APR_HepG2_StressKinase_24hr: Apredica 24-hour HepG2 Assay for Stress Kinase (AID 2282922); conditions: HepG2 stress kinase (phospho-c-Jun) imaging, actives raise or lower the signal
How it was run: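 HepG2 cells exposed 24 hr to compound at 0.39–200 uM (10 concentrations, duplicate), 0.5% v/v DMSO final. Fixed in 3.7% formaldehyde, permeabilized with Triton X-100, immunolabeled for phospho-c-Jun with Hoechst 33342; HCS fluorescence imaging, bidirectional fit versus DMSO.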

[8] = APR_HepG2_p53Act_72hr: Apredica 72-hour HepG2 Assay for p53 Activation (AID 2282923); conditions: high-content imaging, actives raise or lower the signal;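 note: average cellular p53 protein immunofluorescence intensity in HepG2 cells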
How it was run: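 10-pt conc. 0.39–200 uM, duplicate, 0.5% DMSO; 72 hr exposure; 3.7% formaldehyde fix, 0.5% Triton perm; sheep anti-p53/Cy5 + Hoechst; ArrayScan 20x, 6 images/well; gain/loss fit vs DMSO.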

[9] = APR_HepG2_MitoMass_72hr: Apredica 72-hour HepG2 Assay for Mitochondrial Mass (AID 2282924); conditions: high-content imaging, actives raise or lower the signal;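 note: MitoTracker Red CMXRos stain intensity per cell imaged as mitochondrial mass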
How it was run: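 HepG2 cells were exposed for 72 hr to compounds at 0.39–200 uM (ten concentrations, duplicate, 0.5% v/v DMSO final). Live cells were stained with 250 nM MitoTracker Red CMXRos for 30 min, then fixed in 3.7% formaldehyde and imaged by HCS fluorescence.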

[10] = APR_HepG2_NuclearSize_72hr: Apredica 72-hour HepG2 Assay for Nuclear Size (AID 2282925); conditions: high-content imaging, actives raise or lower the signal
How it was run: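 HepG2 cells were exposed to compounds at ten concentrations from 0.39 to 200 uM (duplicate, 0.5% DMSO final) for 72 hr. After fixation in 3.7% formaldehyde, nuclei were stained with Hoechst 33342 (2 ug/mL) and imaged at 20x.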

[11] = ATG_CRE_CIS: Attagene CIS-FACTORIAL HepG2 Assay for human cAMP Responsive Element (CRE) binding protein 3 (AID 2282926); conditions: HepG2 CRE cis-reporter, Attagene multiplexed mRNA; actives raise or lower the signal
How it was run: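 HepG2 cells transiently transfected with a multiplexed reporter library (CRE-driven unit among them) were dosed for 24 h. Reporter mRNA was quantified by RT-PCR, fluorescent labelling, HpaI digestion and capillary electrophoresis, with bidirectional fitting against DMSO baseline.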

[12] = biological target: CCAAT/enhancer-binding protein beta (Homo sapiens) (UniProt P17676); experiment: ATG_C_EBP_CIS: Attagene CIS-FACTORIAL HepG2 Assay for human CCAAT/Enhancer Binding Protein (C/EBP) beta (AID 2282927); conditions: HepG2 Attagene cis-factorial transcription factor reporter; actives raise or lower the signal
How it was run: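 Following a 24 h incubation with test chemical, transfected HepG2 cells yielded RNA whose reporter transcripts were quantified by RT-PCR and fluorescent capillary electrophoresis, with DMSO serving as baseline for bidirectional fitting.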

[13] = ATG_CMV_CIS: Attagene CIS-FACTORIAL HepG2 Assay for human CMV (Internal Marker) (AID 2282928); conditions: HepG2 CMV promoter reporter, transcription factor profiling; actives raise or lower the signal;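 note: endpoint acts as a background internal control marker rather than a target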
How it was run: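 Cell system: HepG2, transiently transfected multiple reporter units under cis promoters. Exposure: 24 h. Detection: RT-PCR, FAM labeling, HpaI digestion, capillary electrophoresis. Analysis: bidirectional, DMSO baseline.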

[14] = ATG_DR4_LXR_CIS: Attagene CIS-FACTORIAL HepG2 Assay for human Liver X Receptor (LXR), DR4 submotif (AID 2282929); conditions: HepG2 Attagene DR4 cis-reporter, mRNA transcription; actives raise or lower the signal
How it was run: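 Readout: reporter transcript fluorescence after RT-PCR and capillary electrophoresis, fitted bidirectionally against DMSO controls. Human HepG2 liver cells carried transiently transfected multiplexed reporter constructs; endogenous transcription factor activity measured 24 h post-dosing.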

[15] = biological target: Aryl hydrocarbon receptor (Homo sapiens) (UniProt P35869); experiment: ATG_Ahr_CIS: Attagene CIS-FACTORIAL HepG2 Assay for human Aryl Hydrocarbon Receptor (Ahr) (AID 2282930); conditions: HepG2 AhR cis-factorial reporter transcription; actives raise or lower the signal
How it was run: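 Values derive from bidirectional fitting against DMSO negative control. Underlying signal: cis-element reporter mRNA in transiently transfected HepG2, harvested 24 h post-dose and measured by RT-PCR plus capillary electrophoresis.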

[16] = ATG_AP_1_CIS: Attagene CIS-FACTORIAL HepG2 Assay for human Activator Protein 1 (AP-1) (AID 2282931); conditions: HepG2 Attagene cis-factorial AP-1 reporter mRNA; actives raise or lower the signal
How it was run: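 Reporter transcripts were measured 24 h after dosing by RT-PCR and capillary electrophoresis of fluorescent fragments. Cells: HepG2 carrying transfected cis-regulated reporter constructs reading endogenous factor activity. Gain or loss fitted against DMSO.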

[17] = ATG_AP_2_CIS: Attagene CIS-FACTORIAL HepG2 Assay for human Activator Protein 2 (AP-2) (AID 2282932); conditions: HepG2 AP-2 cis-reporter, Attagene transcription factor profiling; actives raise or lower the signal
How it was run: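 Bidirectional curve fitting against DMSO was applied to reporter mRNA signals from HepG2 cells 24 h after dosing. Cis-promoter reporter units, transiently transfected, were read by RT-PCR plus capillary electrophoresis.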

[18] = biological target: Retinoic acid receptor alpha (Homo sapiens) (UniProt P10276); experiment: ATG_DR5_RAR_CIS: Attagene CIS-FACTORIAL HepG2 Assay for human Retinoic Acid Receptor Alpha (RARE), DR5 submotif (AID 2282934); conditions: HepG2 Attagene cis-factorial RARE DR5 reporter, mRNA; actives raise or lower the signal
How it was run: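 Endpoint fitted in both directions relative to DMSO as negative control. It reflects DR5 cis-element reporter mRNA induction in transiently transfected HepG2 cells, measured 24 h after dosing through RT-PCR and fluorescent capillary electrophoresis.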

[19] = biological target: Transcription factor E2F1 (Homo sapiens) (UniProt Q01094); experiment: ATG_E2F_CIS: Attagene CIS-FACTORIAL HepG2 Assay for human E2F Transcription Factor 1 (AID 2282935); conditions: HepG2 Attagene cis-reporter, E2F reporter RNA transcripts; actives raise or lower the signal
How it was run: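 Multiplexed cis-reporter assay: HepG2, transient transfection, 24 h dosing, mRNA quantitation by labeled RT-PCR and CE.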

[20] = ATG_BRE_CIS: Attagene CIS-FACTORIAL HepG2 Assay for human Bone Morphogenetic Protein (BMP) Response Element (BRE) (AID 2282933); conditions: HepG2 BMP response element reporter, Attagene transcription factor profiling; actives raise or lower the signal
How it was run: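 Endogenous transcription factor activity read in transiently transfected HepG2 cells after 24 h chemical exposure. Bidirectional curve fitting against DMSO; readout is reporter transcript level by RT-PCR with capillary electrophoresis of labelled products.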

Measured: AC50

Sequence of Aryl hydrocarbon receptor (Homo sapiens) (P35869 whole entry, looked up): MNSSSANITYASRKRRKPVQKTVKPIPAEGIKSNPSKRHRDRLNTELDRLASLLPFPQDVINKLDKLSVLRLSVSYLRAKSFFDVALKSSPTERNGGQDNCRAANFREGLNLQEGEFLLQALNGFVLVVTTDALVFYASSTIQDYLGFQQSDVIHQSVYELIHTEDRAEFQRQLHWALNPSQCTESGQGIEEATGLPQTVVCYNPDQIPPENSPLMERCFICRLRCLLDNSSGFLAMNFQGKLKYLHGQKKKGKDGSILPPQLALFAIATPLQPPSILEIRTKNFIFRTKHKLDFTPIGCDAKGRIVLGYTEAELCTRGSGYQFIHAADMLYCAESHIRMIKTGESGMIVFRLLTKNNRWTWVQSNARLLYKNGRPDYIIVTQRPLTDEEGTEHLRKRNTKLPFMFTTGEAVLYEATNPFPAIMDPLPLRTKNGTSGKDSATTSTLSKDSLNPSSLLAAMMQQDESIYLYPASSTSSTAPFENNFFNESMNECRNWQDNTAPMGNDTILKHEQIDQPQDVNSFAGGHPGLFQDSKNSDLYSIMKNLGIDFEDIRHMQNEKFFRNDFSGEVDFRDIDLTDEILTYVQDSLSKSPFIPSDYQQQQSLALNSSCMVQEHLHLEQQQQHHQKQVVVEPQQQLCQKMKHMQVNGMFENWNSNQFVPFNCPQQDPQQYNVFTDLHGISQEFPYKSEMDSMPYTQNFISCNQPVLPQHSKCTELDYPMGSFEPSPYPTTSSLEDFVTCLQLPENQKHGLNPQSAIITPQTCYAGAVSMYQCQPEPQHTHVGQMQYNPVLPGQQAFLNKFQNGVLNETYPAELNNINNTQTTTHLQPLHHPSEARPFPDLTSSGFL
Sequence of CCAAT/enhancer-binding protein beta (Homo sapiens) (P17676 whole entry, looked up): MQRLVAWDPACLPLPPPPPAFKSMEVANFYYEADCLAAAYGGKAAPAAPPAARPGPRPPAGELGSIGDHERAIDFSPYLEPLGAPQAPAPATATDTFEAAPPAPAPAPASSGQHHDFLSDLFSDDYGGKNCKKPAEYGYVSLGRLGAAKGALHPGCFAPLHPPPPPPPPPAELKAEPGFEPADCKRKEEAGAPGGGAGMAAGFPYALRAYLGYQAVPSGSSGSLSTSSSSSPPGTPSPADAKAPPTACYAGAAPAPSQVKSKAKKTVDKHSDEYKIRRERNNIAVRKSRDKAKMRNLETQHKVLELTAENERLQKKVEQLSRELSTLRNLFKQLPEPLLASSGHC
Sequence of Transcription factor E2F1 (Homo sapiens) (Q01094 whole entry, looked up): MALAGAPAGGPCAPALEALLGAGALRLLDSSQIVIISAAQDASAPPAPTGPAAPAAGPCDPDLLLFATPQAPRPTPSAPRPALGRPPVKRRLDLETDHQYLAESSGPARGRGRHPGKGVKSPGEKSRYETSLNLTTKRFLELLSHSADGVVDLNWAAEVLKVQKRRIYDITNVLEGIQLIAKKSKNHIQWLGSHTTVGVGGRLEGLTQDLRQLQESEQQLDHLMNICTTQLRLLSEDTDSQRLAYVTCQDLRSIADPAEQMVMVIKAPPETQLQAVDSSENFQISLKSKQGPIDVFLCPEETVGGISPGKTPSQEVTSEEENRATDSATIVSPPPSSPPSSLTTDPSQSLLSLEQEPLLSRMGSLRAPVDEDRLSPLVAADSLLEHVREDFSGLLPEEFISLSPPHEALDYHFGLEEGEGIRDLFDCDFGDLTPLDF
Sequence of Retinoic acid receptor alpha (Homo sapiens) (P10276 whole entry, looked up): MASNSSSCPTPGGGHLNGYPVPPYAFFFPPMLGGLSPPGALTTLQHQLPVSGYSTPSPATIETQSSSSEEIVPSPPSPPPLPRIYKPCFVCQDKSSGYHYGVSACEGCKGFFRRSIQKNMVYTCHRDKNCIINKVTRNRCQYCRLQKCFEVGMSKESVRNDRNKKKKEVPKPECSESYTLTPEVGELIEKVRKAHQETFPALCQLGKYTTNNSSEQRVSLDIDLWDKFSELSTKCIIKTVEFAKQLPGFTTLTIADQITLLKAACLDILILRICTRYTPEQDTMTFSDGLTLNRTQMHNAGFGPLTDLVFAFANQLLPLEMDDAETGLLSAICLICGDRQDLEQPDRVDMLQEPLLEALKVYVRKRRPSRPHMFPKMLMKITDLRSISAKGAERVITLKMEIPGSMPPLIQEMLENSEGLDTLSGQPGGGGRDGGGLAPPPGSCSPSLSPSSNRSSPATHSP

O=C1c2ccccc2C(=O)N1SC(Cl)(Cl)Cl
active: [2] 10.4 µM
not listed: [20]
inactive: all other assays above

CCCN(CCC)c1c([N+](=O)[O-])cc(C(F)(F)F)cc1[N+](=O)[O-]
active: [12] 2.59 µM | [13] 82.3 µM | [14] 24.1 µM
not listed: [8] | [18]
inactive: all other assays above

COP(=O)(OC)OC=C(Cl)Cl
active: [5] 76.2 µM | [13] 18.4 µM | [16] 67.3 µM | [17] 50 µM
not listed: [8] | [18] | [20]
inactive: all other assays above

[2H]C1([2H])[n+]2ccccc2-c2cccc[n+]2C1([2H])[2H]
active: [3] 94.5 µM | [4] 143 µM | [13] 13.5 µM | [14] 79.9 µM | [16] 38.9 µM | [19] 90.7 µM
not listed: [20]
inactive: all other assays above

COc1cc(OC)nc(NC(=O)NS(=O)(=O)c2cc(NC=O)ccc2C(=O)N(C)C)n1
active: [12] 13.3 µM
not listed: [20]
inactive: all other assays above

CCOCN(C(=O)CCl)c1c(C)cccc1CC
active: [3] 93 µM | [4] 13.9 µM | [5] 30.9 µM
not listed: [20]
inactive: all other assays above

CNC(=O)Oc1cccc(N=CN(C)C)c1
active: [1] 107 µM | [5] 106 µM | [11] 50 µM | [12] 50 µM | [13] 50 µM | [15] 93.9 µM | [16] 77.5 µM
not listed: [20]
inactive: all other assays above

COc1nn(CSP(=S)(OC)OC)c(=O)s1
not listed: [20]
inactive: all other assays above

CCC(C)(C)C(=O)OC1=C(c2ccc(Cl)cc2Cl)C(=O)OC12CCCCC2
not listed: [20]
inactive: all other assays above
